Over roughly 25,000 sequences, “ln(normalized median fluorescence intensity)” has its median near 9.7; the highest 2% begin near 11. Many of the other results were omitted from the sample, so the highest values are more common in it than they were.
system: PfAP2-HC AP2 domain (GST-tagged); test: gcPBM binding intensity (ln(normalized median fluorescence intensity)); higher = stronger DNA binding
Method in brief: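 Alexa488 anti-GST antibody, scanned at 488 nm, detected GST-tagged P. falciparum DNA-binding domains that had been expressed in E. coli and incubated for 1 h on an Agilent 4 × 180k array. The array carried primer-extended double-stranded 36-bp intergenic genomic probes and negative controls. Binding intensity is the highest Masliner-normalised natural-log median intensity across replicate spots of either orientation of each probe.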

Going from “AAAAAAAAAAAAATGTGTACATACATATATTTATAT [XGTACX_site3076]” to CTTTCGGTTGGAGAGGTGCGCTTCTCCTTTATAATA, the “gcPBM binding intensity (ln)” value falls from 9.74 to 9.61.

Going from “TTTTTTTTTTATGGTACACACACGCGTATGGTTGCA [CACACA_site1876]” to “AAGAAATAAATACATACACACATATATATATATATA [CACACA_site3362]”, the “gcPBM binding intensity (ln)” value rises from 10 to 10.3.

First: CGAAAGAAAAAAAGCACACACAGTTTTGAGCAATGA [CACACA_site2109]
Second: AAGTTTTATATTTATTAAATTTTTTTTTTTCCTTTT [XGTACX_negctrl_site184]
The “gcPBM binding intensity (ln)” value of the first is higher: 10.1 for the first, 9.2 for the second.

Compared with “AATATTCGTAATTGATGTACTTGTAATTCATACATT [XGTACX_site8314]”, “AACTTTGGCAAACACACACACACACCCACACCCACA [CACACA_site588]” is higher in “gcPBM binding intensity (ln)” value: 9.67 for the first, 10.5 for the second.

Going from “ATTTGGCATAAACACACACACACACCCACCCACATA [CACACA_site8096]” to “ATTTGGCAGAAACACACACACACACCCACCCACATA [CACACA_site589]”, the “gcPBM binding intensity (ln)” value falls from 10.9 to 10.5.

Compared with “AAAAATTTGGCATACACACACACACCCACACCCACA [CACACA_site587]”, “AAATTTGGCAAACACACACACACACCCACACCCACA [CACACA_site8095]” is higher in “gcPBM binding intensity (ln)” value: 10.4 for the first, 11.4 for the second.

Going from “AAATTTGGCAAACACACACACACACCCACAGAGACA [CACACA_site4490]” to “GATATGGAATATATGTGTACATATATATATATTATA [XGTACX_site1724]”, the “gcPBM binding intensity (ln)” value falls from 11.3 to 9.77.

Compared with “TATTTATAAAAAAATACATGCATTTTTTTTTTTTTT [TGCATGCA_site65]”, “AAAACAAATTAAAATCGTACAATTATAATGTTAATG [XGTACX_site180]” is higher in “gcPBM binding intensity (ln)” value: 9.36 for the first, 9.7 for the second.

Compared with “TATTCTAATATATGCATACACACAAATGTGAATATA [CACACA_site2143]”, “AGATAGCTATTAAAAAGTACAAAAAAATATATATAT [XGTACX_site6289]” is higher in “gcPBM binding intensity (ln)” value: 9.66 for the first, 9.71 for the second.

First: ATATTACACATATATGCACACATTGTAGTTATTTAT [CACACA_site8843]
Second: ATATATAACGTGCACACACACATTTACGTATGAATA [CACACA_site6948]
The “gcPBM binding intensity (ln)” value of the first is lower: 9.99 for the first, 10 for the second.

Going from “ATATATAACGGGCACACACACATTTACGTATGAATA [CACACA_site1833]” to “TAATATATAACGTGCACACACACATTTACGTATGAA [CACACA_site1832]”, the “gcPBM binding intensity (ln)” value falls from 11.1 to 10.

First: TTTATTAGTAATTATACACACATATAAAATGAATAA [CACACA_site6754]
Second: ATAATAAGGTTAAGCACACATATTACATATATAACT [CACACA_site3356]
The “gcPBM binding intensity (ln)” value of the first is lower: 9.67 for the first, 10 for the second.

Going from “GTTATATAAAAATATTGTACATTCTATATAAAGTCA [XGTACX_site4418]” to “ATATAGATCAGACACACACACATGTTTTAAAACTAT [CACACA_site6186]”, the “gcPBM binding intensity (ln)” value rises from 9.47 to 10.9.

Going from “TTATATATAGATCACACACACACACCGGTTTTAAAA [CACACA_site4220]” to “TGTTTTTAAAAAAAAAAAAAATCACACCGGCAGGTA [CACACA_negctrl_site1437]”, the “gcPBM binding intensity (ln)” value falls from 11.2 to 9.49.

First: TAAGAAAAATATATATGTACACATATATATATATAT [XGTACX_site8542]
Second: CTTTGTGTTAAAAGTAGTACACCAAAAATATGACTT [XGTACX_site622]
The “gcPBM binding intensity (ln)” value of the first is higher: 9.61 for the first, 9.55 for the second.

First: TGGAAAAATAGGCACACACACATATATACATATATA [CACACA_site1297]
Second: AATGGAAAAATAGGCACACACACATAAATACAGATA [CACACA_site4844]
The “gcPBM binding intensity (ln)” value of the first is lower: 10.5 for the first, 11.2 for the second.

Compared with “AATGGAAAAATAGGCACACACACATATATACATATA [CACACA_site1298]”, “AATACATACAGACACACACACACATATAAATAAATA [CACACA_site7642]” is higher in “gcPBM binding intensity (ln)” value: 10.6 for the first, 11.6 for the second.

Going from “CATACATACAGACACACACACATATAAATACATACA [CACACA_site6533]” to “TATACAGACAGACACACACACATATATAAATATGTA [CACACA_site6912]”, the “gcPBM binding intensity (ln)” value rises from 10.3 to 10.6.

Going from “TTAAAAAAAAGACACACACACATACACATATTTATA [CACACA_site7535]” to “AATGGCAAAATAGGCACACACACATATACAGATATA [CACACA_site4726]”, the “gcPBM binding intensity (ln)” value falls from 11.2 to 10.6.

First: TGGCAAAATAGGCACACACACATATACATATATATT [CACACA_site1059]
Second: ATATTATACATTTATACACACATAAAAAGACAAAAA [CACACA_site3565]
The “gcPBM binding intensity (ln)” value of the first is higher: 10.3 for the first, 9.92 for the second.

Going from “AAAAAAAAAAGACACACACACATATTTATTTATATA [CACACA_site6484]” to “AATGGCAAAATAGGCACACACACATATACATATATA [CACACA_site1058]”, the “gcPBM binding intensity (ln)” value rises from 10.4 to 10.9.

Compared with “TTCTATATATAATATTGTACTTAATTATTTTATTTT [XGTACX_site2701]”, “TTTTATCATATTTATTGTACACATAATATACATATC [XGTACX_site1145]” is higher in “gcPBM binding intensity (ln)” value: 9.83 for the first, 9.99 for the second.

First: GATATGTACTAATACACACACATATATATATATATA [CACACA_site1022]
Second: ATACATTTTTGTAAAAGTACATATACATGCCCCCTT [XGTACX_site1367]
The “gcPBM binding intensity (ln)” value of the first is higher: 10.2 for the first, 9.72 for the second.

Compared with “TTATATATATATGTATGTACTTATAACTTTTATTAG [XGTACX_site3190]”, TTTTTTTTTTTTGTAGTGCAAATTAAAAATATATGT is lower in “gcPBM binding intensity (ln)” value: 9.6 for the first, 9.39 for the second.

Going from “ACATAGATCATAGGTTGTACGAAGGTATCCTTTATT [XGTACX_site694]” to “AAGATAACAAGTAATCAATCTAATTATTAATTATAT [CACACA_negctrl_site1713]”, the “gcPBM binding intensity (ln)” value falls from 9.65 to 9.52.

First: AACGAACACTATTACACACATACATACATATGTATG [CACACA_site1859]
Second: AAGGAAAAACCATTCGCACACACACCGAATATATAA [CACACA_site8403]
The “gcPBM binding intensity (ln)” value of the first is lower: 10.1 for the first, 10.2 for the second.

First: CAATTTTACTCATAAACACACATATAGATGTTATTA [CACACA_site7474]
Second: AAATAATATATTCCTTGTACTTATTTCAATGAATTC [XGTACX_site7719]
The “gcPBM binding intensity (ln)” value of the first is lower: 9.6 for the first, 9.64 for the second.

Compared with “AAAAAAAACAGACACACACACATTCAATATAAAACA [CACACA_site41]”, “CAAGGAACCAGACACACACACATAAATGTATATATA [CACACA_site752]” is lower in “gcPBM binding intensity (ln)” value: 11.3 for the first, 10.2 for the second.

Compared with “AAAAAAAACGAACACACACACATTCAATATAAAACA [CACACA_site6170]”, “GATACAGATGGACACACACACATACATAAATACATA [CACACA_site5833]” is higher in “gcPBM binding intensity (ln)” value: 10.5 for the first, 11.3 for the second.

Compared with “GGAATAACCAGACACACACACACATATATATATATA [CACACA_site3541]”, “GGAATAACCAGACACACACACACATATAAATATGTA [CACACA_site7632]” is higher in “gcPBM binding intensity (ln)” value: 10.9 for the first, 11.2 for the second.

First: ATGGGACAGATATATACACACATATAAATATAAATA [CACACA_site6684]
Second: TATACAGATGGACACACACACATATATATATATATA [CACACA_site5272]
The “gcPBM binding intensity (ln)” value of the first is lower: 10 for the first, 11 for the second.

Compared with “AAAAAAAAAAAACACACACACACATTCAATATAAAA [CACACA_site40]”, “CAAATACATGGACACACACACATATACAGATATATA [CACACA_site5854]” is higher in “gcPBM binding intensity (ln)” value: 10.4 for the first, 10.9 for the second.

Going from “GAATAATATGGACATACACACATATACATACAGATA [CACACA_site5200]” to “TATACAGATGGACACACACACATAAATAAATATATA [CACACA_site4863]”, the “gcPBM binding intensity (ln)” value falls from 10.5 to 10.4.

Reference: the supplement of paper PMC11417369
